DAX1 inh-1: DAX1 (NR0B1) inhibitors, primary screen, cell-based, HEK293, Gal4-DAX1, luciferase luminescence; Nuclear receptor subfamily 0 group B member 1 (Homo sapiens), P51843; HEK293 Gal4-DAX1 luciferase reporter; inhibition, % at 6.75 µM; 340,000 compounds, 0.99% hits; AID 504766, 2011;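 active = inhibition above the mean over all tested compounds plus 3 SD, cut at about 4.2% in these data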;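 also: inhibition shows as a rise in luminescence from relieved DAX1 repression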
Target sequence (P51843 207-470 limits assumed): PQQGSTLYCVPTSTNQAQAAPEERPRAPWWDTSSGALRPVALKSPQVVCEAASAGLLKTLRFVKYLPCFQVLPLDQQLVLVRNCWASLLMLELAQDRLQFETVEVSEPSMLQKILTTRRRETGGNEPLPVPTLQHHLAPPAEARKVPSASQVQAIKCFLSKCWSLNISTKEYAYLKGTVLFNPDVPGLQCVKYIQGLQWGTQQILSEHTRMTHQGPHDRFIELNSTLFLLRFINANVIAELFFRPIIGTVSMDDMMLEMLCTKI
hcDAF12 agonist: H. contortus DAF-12 nuclear receptor activators, primary screen, cell-based, luminescence, HEK293, lit1-tk-luc reporter | HEK293 hcDAF-12 lit1-tk-luc reporter; 0% DMSO, 100% Δ7-dafachronic acid | activation, % at 6.8 µM | 370,000 compounds, 1.4% hits | AID 652067, 2013;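 active = activation above the mean of all tested compounds plus 3 SD, cut at about 5.5% in these data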
hgDAF-12 ag: H. glycines DAF-12 receptor agonists, primary screen, cell-based, luminescence, HEK293, GAL4 fusion, UAS-luciferase; Nuclear hormone receptor DAF-12 (Heterodera glycines), GAL4 fusion; HEK293 GAL4-hgDAF12 UAS-luciferase reporter, agonist luminescence; normalized to butyrate control; activation, % at 6.8 µM; 370,000 compounds, 1.8% hits; AID 687014, 2013;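 active = activation above a cutoff set at the mean of all screened compounds plus 3 SD, cut at about 10% in these data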
ssDAF-12 act: S. stercoralis DAF-12 nuclear receptor activators, primary screen, cell-based, luminescence, HEK293, GRIP1 co-expression, lit1-tk-luc; 370,000 compounds, 1% hits; activation, % at 6.8 µM; Nuclear hormone receptor DAF-12 (Strongyloides stercoralis); HEK293 ssDAF-12/GRIP1 lit1-tk-luc reporter; % of 3 µM dafachronic acid response; AID 652126, 2013;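 active = activation above the mean over all tested compounds plus 3 SD, cut at about 0.9% in these data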
DAX1 inh-2: DAX1 (NR0B1) inhibitors on StAR promoter, primary screen, cell-based, luminescence, SF-1 (NR5A1), full-length DAX-1; HEK293T StAR-luciferase reporter, SF-1/DAX-1 repression relief; AID 652010, 2013; inhibition, % at 6.8 µM; 370,000 compounds, 1.1% hits;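 active = inhibition above the mean over all tested compounds plus 3 SD, cut at about 3.6% in these data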;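 also: higher inhibition means more luminescence from relief of DAX-1 repression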
Of the large screens only hits and unclear results are named; the others gave an inactive call. This is a sample that favours compounds with a hit; in the whole collection about 4.1% have one here.

O=[N+]([O-])c1cccc(CN2CCCCCC2)c1	none
CCCCOCCCNC(=O)C[C@H]1C[C@@]2(C(=O)OC)C(=C[C@H](C(C)C)O[C@@H]2C2CC2)N(Cc2ccc3c(c2)OCO3)C1=O	none (no result: DAX1 inh-1)
C=CCN1[C@@H](C)[C@@H](c2ccccc2)Oc2c(Cl)cccc2S1(=O)=O	none (no result: DAX1 inh-1)
COc1ccc(-n2nnnc2SCC(=O)Nc2ccccc2N2CCOCC2)cc1OC	DAX1 inh-1 4.3
CCCCc1nn2c(N)c(/C=C3\C=Nc4ccccc43)c(=O)nc2s1	ssDAF-12 act 2.7
c1ccc(SCCCCNC2CCCC2)cc1	ssDAF-12 act 1.7
COc1ccccc1NC(=O)COC(=O)Cc1c[nH]c2ccccc12	hcDAF12 agonist 6.3
CCc1ccc(O)c(-c2cc(C(=O)Nc3cccnc3)[nH]n2)c1	hgDAF-12 ag 12, DAX1 inh-2 3.8
CCc1nc2ccc(C(=O)Nc3ccc(Cl)c(Cl)c3)cn2c1N(C)Cc1ccc(OC)cc1	hgDAF-12 ag 11.8 (no result: DAX1 inh-1)
CCOc1ccc2nc(Cl)c(C3CC(c4ccco4)=NN3S(=O)(=O)c3ccccc3)cc2c1 (stereo unspecified)	ssDAF-12 act 1.4
O=C(CSc1nc2ccccc2o1)NCc1n[nH]c(=O)c2ccccc12	hcDAF12 agonist 6.2
CCOc1ccc(NC(=O)N(C2CCCCC2)C(C)c2ccncc2)cc1 (stereo unspecified)	ssDAF-12 act 1.6
COC(=O)c1ccc(NC(=O)c2nc(S(=O)(=O)Cc3cccc(C)c3)ncc2Cl)cc1	none
Cc1ccccc1NC(=O)Nc1ccc2c(c1)C(=O)N(C)[C@H]1CC[C@H](CC(=O)NCC3CC3)O[C@@H]1CO2	none (no result: DAX1 inh-1)
C[C@@H]1CCN(C2CC2)S(=O)(=O)c2ccc(N3CC[C@H](N(C)C)C3)cc2O1	none (no result: DAX1 inh-1)
COc1ccc(C2Nc3ccc4ccccc4c3-c3c2c(=O)oc2ccccc32)cc1 (stereo unspecified)	ssDAF-12 act 1.4
CCOC(=O)CC[C@@]1(C(=O)OCC)C[C@@H](CC(=O)NCCCOC)C(=O)N2CCCC=C21	ssDAF-12 act 1.6 (no result: DAX1 inh-1)
COc1ccccc1/C=C/C(=O)NC(=S)N1CCN(C)CC1	DAX1 inh-2 3.9
CC(/C=C/c1ccccc1F)=N\NC(=O)c1cccc(F)c1	hgDAF-12 ag 12
NC(=S)COc1ccccc1	none
N/C(Cc1cccc2ccccc12)=N\OC(=O)c1ccccc1F	none
CC(C)Nc1nc(-c2ccccn2)nc(-c2ccccc2)c1C#N	DAX1 inh-1 4.8
O=C(N/N=C/c1cccs1)c1ccccn1	hgDAF-12 ag 11.5
CCC1CCCCN1c1ccc([N+](=O)[O-])cc1/C=N/NC(=O)Cn1c2ccccc2c(=O)c2ccccc21 (stereo unspecified)	DAX1 inh-1 6.0
CC(C)C1CC(N(C)C)=CC(=S)N1 (stereo unspecified)	none (no result: DAX1 inh-1)
O=C(NC(=S)N1CCCCC1CO)c1cccs1 (stereo unspecified)	DAX1 inh-1 6.5
CC(C)c1nc2ccccc2n1CC(O)COC1CCCCC1 (stereo unspecified)	DAX1 inh-1 6.6
CCc1ccc2c(c1)/C(=N/N(C)C(=S)NC)C(=O)N2	hcDAF12 agonist 6.4
Nc1ncnc(N)c1N=Nc1ccccc1	none
CC(O)CNc1ncnc2nc[nH]c12 (stereo unspecified)	none
CN1CCN(C(=O)c2ccccc2NC(=O)c2sc3ccccc3c2Cl)CC1	none
C/C(=N\NC(=O)c1nn(C)cc1Br)c1ccncc1	DAX1 inh-1 7.6
COc1ccc(Oc2c(Cl)cnn(CC(=O)C(c3ccccc3)c3ccccc3)c2=O)cc1	none (no result: DAX1 inh-1)
C/C(=N/NC(=O)c1ccc(Br)o1)C(C)C	hgDAF-12 ag 10.7
COc1ccc2cc(CCNC(=O)c3cc4ccccc4o3)c(=O)[nH]c2c1	none
O=S1(=O)c2ccc(N3CC[C@@H](O)C3)cc2O[C@@H]2CCN1C2	none (no result: DAX1 inh-1)
Cc1cc(C)c2oc(C(=O)N(Cc3ccccc3)c3ccccn3)cc(=O)c2c1	DAX1 inh-1 6.3
Cc1ccccc1S(=O)(=O)Nc1nc2ccccc2nc1Cl	none
COc1cc(C(C[N+](=O)[O-])c2c(C)cc3ccccn23)ccc1O (stereo unspecified)	DAX1 inh-1 4.4
Cc1cc(NC(=O)CSc2nc(N)c(NC(=O)c3ccccc3)c(=O)[nH]2)no1	none

Compound activity (PubChem)
